What all share (experiment): NCI-60 one-dose screen, 48 h (100 = growth as untreated, 0 = no growth, -100 = all killed)
Conditions in all cases: 10 µM unless noted

Assay [1] concerns T-47D breast.
The test system of assay [2] is BT-549 breast.
Assay [3] relates to MDA-MB-435 melanoma.
In assay [4] the test system is SW-620 colon.
Assay [5] has as its system MCF7 breast.
The subject of assay [6] is HCT-116 colon.
The subject of assay [7] is HCC-2998 colon.
Assay [8] relates to KM12 colon.

About 83,000 compounds went through this panel and 20% of them were active in at least one assay; those are over-represented in the sample as a whole.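 Values shown are percent growth following 48 h exposure of cells in 96-well plates to a single concentration of compound; below 10 was considered active.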 Unmarked numbers belong to inactive results. Active and inactive are the calls of the source.

The text below walks through data of PubChem BioAssay (NCI).

As to `O=C(O)c1ccc2cccnc2c1O`, the growth in assay [1] was 10.3%; in assay [2], -16.5% (active); in assay [3], 10.1%; in assay [4], 26.1%; in assay [5] it was 10.8%; in assay [6] it was 2.32% (active). Also, the growth in assay [7] was 10.2%; in assay [8] it was 15.1%.
In the case of `O=C1NC(=S)S/C1=C\c1cc(Br)ccc1O`, the growth was 82.9% in assay [1]; 104% in assay [2]; 105% in assay [3]; 97.6% in assay [4]; 106% in assay [5]; 103% in assay [6]. The growth in assay [7] was 103%; in assay [8] it was 90.6%.
Consider `COc1cc(C(=O)/C=C/c2cccc(Nc3ccnc4cc(Cl)ccc34)c2)cc(OC)c1OC`, for which the growth in assay [1] is -46.4% (active); in assay [2], -27.9% (active); in assay [3], -16.1% (active); in assay [4] it was -51.5% (active); in assay [5] it was -40.3% (active); in assay [6], -62.5% (active). Also, the growth in assay [7] was 40.1%; in assay [8] it was -8.69% (active).
Consider `O=C(O)CCNS(=O)(=O)c1ccc(-c2ccccc2)cc1`, for which the growth was 108% in assay [1]; 127% in assay [2]; 102% in assay [3]; 95.4% in assay [4]; 106% in assay [5]; 108% in assay [6]. The growth is 111% in assay [7] and 117% in assay [8].
Take `CCN(CC)CCSc1ncnc2c1cnn2-c1ccc(S(N)(=O)=O)cc1`: the growth in assay [1] was 102%; in assay [2] it was 100%; in assay [3] it was 76.2%; in assay [4], 73.5%; in assay [5] it was 83.1%; in assay [6] it was 70.6%. For the same compound, the growth in assay [7] was 97.8%; in assay [8], 106%.
As for `O=c1[nH]cc(Nc2cc(Cl)c3nonc3c2[N+](=O)[O-])c(=O)[nH]1`, the growth in assay [1] was 101%; in assay [2] it was 114%; in assay [3] it was -41.2% (active); in assay [4], 89.8%; in assay [5], 109%; in assay [6], 99.1%. Further, the growth is 90.6% in assay [7] and 109% in assay [8].
Turning to `COc1cccc(-c2nc(-c3ccc(N)cc3)co2)c1`, the growth is 105% in assay [1]; 110% in assay [2]; 93.3% in assay [3]; 113% in assay [4]; 98.9% in assay [5]; 91.5% in assay [6]. Besides, the figures for the growth in assay [7] and in assay [8] were 122% and 99.2%, respectively.
For the compound `CCOc1nc(-c2ccco2)n2nc(-c3ccco3)cc2n1`, the growth in assay [1] is 84%; in assay [2] it was 119%; in assay [3], 114%; in assay [4], 107%; in assay [5], 39.8%; in assay [6], 108%. In addition, the growth in assay [7] is 123%; in assay [8], 91.7%.
Regarding `O=C(N/N=C/c1cccc(O)c1O)c1ccccc1`, the growth in assay [1] is 15.5%; in assay [2] it was 31.3%; in assay [3] it was 28.8%; in assay [4] it was 33.5%; in assay [5], 3.07% (active); in assay [6] it was 9.39% (active). In addition, the growth in assay [7] is 8.51% (active); in assay [8], 25.9%.
As to `CCOC(=O)C(Br)=P(c1ccccc1)(c1ccccc1)c1ccccc1`, the growth in assay [1] was 97.7%; in assay [2] it was 117%; in assay [3], 98.6%; in assay [4], 105%; in assay [5], 111%; in assay [6], 110%. In addition, the growth in assay [7] was 109%; in assay [8], 112%.
Consider `Cc1ccc(C2=NNC(c3sc(Cl)nc3Cl)C2)cc1` (stereo not given), for which the growth in assay [1] was 56.1%; in assay [2] it was 98%; in assay [3] it was 104%; in assay [4], 72.1%; in assay [5], 65.9%; in assay [6] it was 74.7%. The figures for the growth in assay [7] and in assay [8] were 92.8% and 99.5%, respectively.
Regarding `CC[C@@H](C)/C=C(C)/C=C/C(=O)c1c(O)c(-c2ccc(O)cc2)cn(OC2CC(=O)CCC(C)OC(=O)CC2O)c1=O` (stereo not given in full), the growth is 25.8% in assay [1]; 14.6% in assay [2]; 12.4% in assay [3]; 22.9% in assay [4]; 21.7% in assay [5]; 18.5% in assay [6]. Further, the growth in assay [7] is 8.22% (active); in assay [8], 19.8%.
For `COc1ccc2c(c1)C(=Nc1cc(OC)c(OC)c(OC)c1)C(=O)N2`, the growth in assay [1] was 98.7%; in assay [2], 99%; in assay [3] it was 118%; in assay [4], 102%; in assay [5], 105%; in assay [6] it was 51%. The growth in assay [7] was 125%; in assay [8], 105%.
As to `Cc1cc(C)c2c(N)c3cccc(C)c3nc2n1`, the growth in assay [1] is -3.39% (active); in assay [2], 0.0119% (active); in assay [3], 2.84% (active); in assay [4], -1.92% (active); in assay [5] it was 6.02% (active); in assay [6], -39.4% (active). For the same compound, the growth in assay [7] is -38.7% (active); in assay [8], 6.37% (active).
As to `O=C(CN1CCN(c2ccc(Cl)cc2)CC1)N1CCN(c2nnc(-c3ccc(Cl)cc3)c(-c3ccc(Cl)cc3)n2)CC1`, the growth in assay [1] is 52.4%; in assay [2], 89.3%; in assay [3], 73.4%; in assay [4], 80.6%; in assay [5], 56.7%; in assay [6], 47.2%. Also, the growth in assay [7] is 84.9%; in assay [8] it was 63%.
